In article PMC7862700, “An all-to-all approach to the identification of sequence-specific readers for epigenetic DNA modifications on cytosine”:

Columns and labels:
Test in all cases: DAPPL (digital affinity profiling via proximity ligation, sequencing); 10 mM Tris-HCl pH 7.5, 50 mM NaCl, 1 mM DTT, 4% glycerol, room temperature, 30 min; GST-TFs on glutathione beads, 16-mer random dsDNA library, 0.1% formaldehyde crosslink after washing; high values mean tight binding
[1] = biological target: T1, FLI1 (Homo sapiens, UniProt Q01543 1-452); settings: protein: recombinant; tags: N-terminal GST; dsDNA, one strand shown
T1 sequence: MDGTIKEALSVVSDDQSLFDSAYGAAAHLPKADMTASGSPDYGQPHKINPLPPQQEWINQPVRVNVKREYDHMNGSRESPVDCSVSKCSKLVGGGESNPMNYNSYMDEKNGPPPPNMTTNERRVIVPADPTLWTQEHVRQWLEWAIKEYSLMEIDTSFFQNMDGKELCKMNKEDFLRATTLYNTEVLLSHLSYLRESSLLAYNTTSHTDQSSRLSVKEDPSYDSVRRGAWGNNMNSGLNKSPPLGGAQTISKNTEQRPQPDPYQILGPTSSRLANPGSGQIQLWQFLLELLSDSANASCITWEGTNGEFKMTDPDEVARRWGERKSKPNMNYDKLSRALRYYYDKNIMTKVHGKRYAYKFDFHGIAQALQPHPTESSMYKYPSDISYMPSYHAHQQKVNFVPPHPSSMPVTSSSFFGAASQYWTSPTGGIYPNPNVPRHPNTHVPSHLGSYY
Method in brief: (§1)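 Human transcription factors were made in yeast as GST fusions, captured on glutathione beads and barcoded with DNA. With a tag-only sample included, the pool was incubated with 200 nmole of a random double-stranded 16-mer DNA library in Tris/NaCl/DTT/glycerol buffer at room temperature for 30 min, then crosslinked with 0.1% formaldehyde after washing, ligated by proximity, amplified and sequenced. For binding signal, each hexamer's read frequency for a factor is divided by its frequency for the tag-only sample.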

[2] = biological target: T2, ELK1 (Homo sapiens, UniProt P19419 1-428); settings: protein: recombinant; tags: N-terminal GST; dsDNA, one strand shown
T2 sequence: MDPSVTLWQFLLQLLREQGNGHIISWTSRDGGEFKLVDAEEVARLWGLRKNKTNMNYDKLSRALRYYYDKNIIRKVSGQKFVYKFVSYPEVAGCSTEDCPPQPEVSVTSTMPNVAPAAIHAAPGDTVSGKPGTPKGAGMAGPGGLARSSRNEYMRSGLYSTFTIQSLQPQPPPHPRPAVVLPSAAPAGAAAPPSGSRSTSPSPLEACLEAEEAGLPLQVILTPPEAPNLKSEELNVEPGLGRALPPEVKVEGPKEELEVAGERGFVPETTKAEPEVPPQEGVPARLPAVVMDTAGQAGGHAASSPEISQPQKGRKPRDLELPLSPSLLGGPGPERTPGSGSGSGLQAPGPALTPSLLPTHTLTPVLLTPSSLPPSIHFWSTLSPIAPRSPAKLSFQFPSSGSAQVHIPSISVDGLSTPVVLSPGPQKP
Method in brief: as §1

[3] = biological target: T3, GABPA (Homo sapiens, UniProt Q06546 1-454); settings: protein: recombinant; tags: N-terminal GST; dsDNA, one strand shown
T3 sequence: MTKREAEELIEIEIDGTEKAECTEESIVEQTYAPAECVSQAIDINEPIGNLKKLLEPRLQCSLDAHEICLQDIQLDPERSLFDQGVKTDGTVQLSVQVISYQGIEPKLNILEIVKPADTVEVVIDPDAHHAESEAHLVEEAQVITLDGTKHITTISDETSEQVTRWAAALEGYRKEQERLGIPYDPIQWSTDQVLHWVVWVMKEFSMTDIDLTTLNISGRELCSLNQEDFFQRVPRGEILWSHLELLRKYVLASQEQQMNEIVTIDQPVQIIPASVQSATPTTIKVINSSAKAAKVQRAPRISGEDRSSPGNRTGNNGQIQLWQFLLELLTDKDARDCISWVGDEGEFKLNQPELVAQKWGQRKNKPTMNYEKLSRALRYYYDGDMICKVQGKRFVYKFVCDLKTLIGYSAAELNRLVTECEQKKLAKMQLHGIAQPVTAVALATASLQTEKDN
Method in brief: as §1

[4] = biological target: T4, ERG (Homo sapiens, UniProt P11308 1-479); settings: protein: recombinant; tags: N-terminal GST; dsDNA, one strand shown
T4 sequence: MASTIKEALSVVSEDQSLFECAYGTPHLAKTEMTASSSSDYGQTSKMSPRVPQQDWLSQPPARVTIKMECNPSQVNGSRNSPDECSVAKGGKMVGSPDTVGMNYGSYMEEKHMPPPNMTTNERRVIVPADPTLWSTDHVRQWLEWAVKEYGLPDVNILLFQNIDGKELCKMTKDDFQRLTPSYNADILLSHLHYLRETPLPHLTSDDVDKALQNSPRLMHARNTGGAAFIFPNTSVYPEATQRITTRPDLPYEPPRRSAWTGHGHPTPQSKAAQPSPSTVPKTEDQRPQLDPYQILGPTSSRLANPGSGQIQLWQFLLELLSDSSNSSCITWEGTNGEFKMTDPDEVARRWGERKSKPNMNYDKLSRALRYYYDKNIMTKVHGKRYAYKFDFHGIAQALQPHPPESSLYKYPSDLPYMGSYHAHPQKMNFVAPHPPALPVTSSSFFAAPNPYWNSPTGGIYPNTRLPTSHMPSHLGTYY
Method in brief: as §1

[5] = biological target: ELF1 (Homo sapiens, UniProt P32519 1-619); settings: protein: recombinant; tags: N-terminal GST; dsDNA, one strand shown
Method in brief: as §1

[6] = biological target: T5, EHF (Homo sapiens, UniProt Q9NZC4 1-300); settings: protein: recombinant; tags: N-terminal GST; dsDNA, one strand shown
T5 sequence: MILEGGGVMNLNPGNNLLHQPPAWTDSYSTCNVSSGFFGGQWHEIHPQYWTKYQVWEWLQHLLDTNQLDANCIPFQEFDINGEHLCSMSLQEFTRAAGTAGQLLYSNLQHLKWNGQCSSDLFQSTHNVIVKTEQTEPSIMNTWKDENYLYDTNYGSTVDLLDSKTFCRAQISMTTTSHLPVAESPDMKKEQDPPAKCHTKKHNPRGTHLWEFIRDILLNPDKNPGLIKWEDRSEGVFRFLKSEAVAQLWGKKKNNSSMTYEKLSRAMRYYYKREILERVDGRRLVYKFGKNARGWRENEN
Method in brief: as §1

[7] = biological target: SPI1 (Homo sapiens, UniProt P17947 1-270); settings: protein: recombinant; tags: N-terminal GST; dsDNA, one strand shown
Method in brief: as §1

[8] = biological target: SPIB (Homo sapiens, UniProt Q01892 1-262); settings: protein: recombinant; tags: N-terminal GST; dsDNA, one strand shown
Method in brief: as §1

[9] = biological target: T6, ELK3 (Homo sapiens, UniProt P41970 1-407); settings: protein: recombinant; tags: N-terminal GST; dsDNA, one strand shown
T6 sequence: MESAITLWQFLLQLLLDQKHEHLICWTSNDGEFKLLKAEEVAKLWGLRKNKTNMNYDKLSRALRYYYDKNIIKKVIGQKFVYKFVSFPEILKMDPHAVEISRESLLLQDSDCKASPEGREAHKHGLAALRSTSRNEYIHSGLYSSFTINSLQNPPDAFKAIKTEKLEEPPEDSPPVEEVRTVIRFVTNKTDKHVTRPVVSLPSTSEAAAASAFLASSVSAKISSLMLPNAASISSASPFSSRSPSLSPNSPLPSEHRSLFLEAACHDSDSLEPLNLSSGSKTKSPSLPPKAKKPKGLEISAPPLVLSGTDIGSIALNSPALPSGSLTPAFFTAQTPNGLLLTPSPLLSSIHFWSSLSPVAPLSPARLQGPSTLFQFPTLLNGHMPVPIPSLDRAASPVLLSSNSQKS
Method in brief: as §1

[10] = biological target: T7, FEV (Homo sapiens, UniProt Q99581 1-238); settings: protein: recombinant; tags: N-terminal GST; dsDNA, one strand shown
T7 sequence: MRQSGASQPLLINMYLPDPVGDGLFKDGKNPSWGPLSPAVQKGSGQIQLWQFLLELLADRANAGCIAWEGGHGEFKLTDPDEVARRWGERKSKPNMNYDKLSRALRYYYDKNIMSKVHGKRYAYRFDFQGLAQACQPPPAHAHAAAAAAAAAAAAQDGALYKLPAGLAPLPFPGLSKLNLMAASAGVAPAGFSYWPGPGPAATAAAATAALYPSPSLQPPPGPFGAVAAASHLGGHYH
Method in brief: as §1

[11] = biological target: ETV5 (Homo sapiens, UniProt P41161 1-510); settings: protein: recombinant; tags: N-terminal GST; dsDNA, one strand shown
Method in brief: as §1

[12] = biological target: HSF1 (Homo sapiens, UniProt Q00613 1-529); settings: protein: recombinant; tags: N-terminal GST; chain copies: 3; dsDNA, one strand shown
Method in brief: as §1

[13] = biological target: T8, SPIC (Homo sapiens, UniProt Q8N5J4 1-248); settings: protein: recombinant; tags: N-terminal GST; dsDNA, one strand shown
T8 sequence: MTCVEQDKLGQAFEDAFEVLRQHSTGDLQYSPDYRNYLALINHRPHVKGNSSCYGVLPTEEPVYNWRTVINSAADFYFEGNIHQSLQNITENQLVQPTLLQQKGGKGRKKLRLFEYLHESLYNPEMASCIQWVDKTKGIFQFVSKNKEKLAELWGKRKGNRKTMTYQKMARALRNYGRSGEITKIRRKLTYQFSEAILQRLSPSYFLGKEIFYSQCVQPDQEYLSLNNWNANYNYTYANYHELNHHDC
Method in brief: as §1

[14] = biological target: ELF4 (Homo sapiens, UniProt Q99607 1-663); settings: protein: recombinant; tags: N-terminal GST; dsDNA, one strand shown
Method in brief: as §1

[15] = biological target: T9, ELK4 (Homo sapiens, UniProt P28324-2 1-405); settings: protein: recombinant; tags: N-terminal GST; dsDNA, one strand shown
T9 sequence: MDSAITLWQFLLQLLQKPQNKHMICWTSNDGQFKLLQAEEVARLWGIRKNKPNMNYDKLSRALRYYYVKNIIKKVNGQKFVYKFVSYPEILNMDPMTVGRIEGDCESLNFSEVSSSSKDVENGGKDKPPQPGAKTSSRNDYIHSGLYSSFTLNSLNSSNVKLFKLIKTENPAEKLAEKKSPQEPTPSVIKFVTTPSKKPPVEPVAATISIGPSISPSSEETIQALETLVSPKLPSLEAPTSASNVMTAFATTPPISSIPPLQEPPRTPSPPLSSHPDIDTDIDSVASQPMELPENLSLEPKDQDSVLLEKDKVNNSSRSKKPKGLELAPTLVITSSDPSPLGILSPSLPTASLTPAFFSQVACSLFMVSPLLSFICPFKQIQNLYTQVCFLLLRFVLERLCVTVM
Method in brief: as §1

[16] = biological target: T10, ETV2 (Homo sapiens, UniProt O00321 1-342); settings: protein: recombinant; tags: N-terminal GST; dsDNA, one strand shown
T10 sequence: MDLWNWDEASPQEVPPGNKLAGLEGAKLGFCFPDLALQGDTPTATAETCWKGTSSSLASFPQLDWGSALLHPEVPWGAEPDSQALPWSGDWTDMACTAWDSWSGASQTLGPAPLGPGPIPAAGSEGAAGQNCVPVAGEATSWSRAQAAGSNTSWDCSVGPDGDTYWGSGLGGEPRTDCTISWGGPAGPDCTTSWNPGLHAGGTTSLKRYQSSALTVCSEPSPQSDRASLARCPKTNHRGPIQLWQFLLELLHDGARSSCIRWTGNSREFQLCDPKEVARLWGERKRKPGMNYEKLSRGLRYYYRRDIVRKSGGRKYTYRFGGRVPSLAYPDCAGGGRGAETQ
Method in brief: as §1

[17] = biological target: T11, ELF3 (Homo sapiens, UniProt P78545 1-371); settings: protein: recombinant; tags: N-terminal GST; dsDNA, one strand shown
T11 sequence: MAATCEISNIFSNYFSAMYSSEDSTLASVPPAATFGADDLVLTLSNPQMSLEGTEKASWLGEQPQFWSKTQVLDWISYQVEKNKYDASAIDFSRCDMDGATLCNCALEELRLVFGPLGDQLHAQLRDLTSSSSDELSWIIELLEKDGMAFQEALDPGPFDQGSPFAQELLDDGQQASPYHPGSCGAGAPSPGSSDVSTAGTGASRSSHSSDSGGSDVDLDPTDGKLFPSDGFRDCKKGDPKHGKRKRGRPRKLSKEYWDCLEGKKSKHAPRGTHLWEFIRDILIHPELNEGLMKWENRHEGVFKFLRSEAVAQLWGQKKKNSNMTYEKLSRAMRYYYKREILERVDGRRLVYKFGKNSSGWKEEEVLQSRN
Method in brief: as §1

[18] = biological target: CRX (Homo sapiens, UniProt O43186 1-299); settings: protein: recombinant; tags: N-terminal GST; dsDNA, one strand shown
Method in brief: as §1

[19] = biological target: ETV1 (Homo sapiens, UniProt P50549 1-477); settings: protein: recombinant; tags: N-terminal GST; dsDNA, one strand shown
Method in brief: as §1

Chain of ETV5 (P41161 whole entry): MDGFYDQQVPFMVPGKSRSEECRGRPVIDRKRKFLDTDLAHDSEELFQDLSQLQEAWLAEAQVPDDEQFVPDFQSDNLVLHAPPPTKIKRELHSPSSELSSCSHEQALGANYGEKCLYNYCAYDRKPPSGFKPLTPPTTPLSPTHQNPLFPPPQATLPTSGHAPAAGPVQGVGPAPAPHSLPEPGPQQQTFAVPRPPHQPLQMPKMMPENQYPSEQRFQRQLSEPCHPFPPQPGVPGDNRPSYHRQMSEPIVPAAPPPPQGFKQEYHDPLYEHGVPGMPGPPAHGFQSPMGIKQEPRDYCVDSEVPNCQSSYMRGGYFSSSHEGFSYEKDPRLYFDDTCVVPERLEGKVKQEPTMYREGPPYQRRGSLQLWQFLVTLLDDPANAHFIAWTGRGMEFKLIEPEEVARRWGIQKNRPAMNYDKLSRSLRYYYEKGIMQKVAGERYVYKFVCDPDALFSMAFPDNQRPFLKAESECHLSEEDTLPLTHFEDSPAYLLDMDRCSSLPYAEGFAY
Chain of CRX (O43186 whole entry): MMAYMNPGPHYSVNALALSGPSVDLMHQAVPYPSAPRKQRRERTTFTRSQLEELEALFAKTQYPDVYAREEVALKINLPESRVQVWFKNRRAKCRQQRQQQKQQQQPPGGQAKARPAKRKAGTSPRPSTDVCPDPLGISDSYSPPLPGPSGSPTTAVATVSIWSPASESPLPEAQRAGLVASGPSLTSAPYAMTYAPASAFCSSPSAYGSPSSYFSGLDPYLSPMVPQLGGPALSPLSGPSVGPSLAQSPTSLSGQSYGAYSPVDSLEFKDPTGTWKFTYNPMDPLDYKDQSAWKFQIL
Chain of ELF1 (P32519 whole entry): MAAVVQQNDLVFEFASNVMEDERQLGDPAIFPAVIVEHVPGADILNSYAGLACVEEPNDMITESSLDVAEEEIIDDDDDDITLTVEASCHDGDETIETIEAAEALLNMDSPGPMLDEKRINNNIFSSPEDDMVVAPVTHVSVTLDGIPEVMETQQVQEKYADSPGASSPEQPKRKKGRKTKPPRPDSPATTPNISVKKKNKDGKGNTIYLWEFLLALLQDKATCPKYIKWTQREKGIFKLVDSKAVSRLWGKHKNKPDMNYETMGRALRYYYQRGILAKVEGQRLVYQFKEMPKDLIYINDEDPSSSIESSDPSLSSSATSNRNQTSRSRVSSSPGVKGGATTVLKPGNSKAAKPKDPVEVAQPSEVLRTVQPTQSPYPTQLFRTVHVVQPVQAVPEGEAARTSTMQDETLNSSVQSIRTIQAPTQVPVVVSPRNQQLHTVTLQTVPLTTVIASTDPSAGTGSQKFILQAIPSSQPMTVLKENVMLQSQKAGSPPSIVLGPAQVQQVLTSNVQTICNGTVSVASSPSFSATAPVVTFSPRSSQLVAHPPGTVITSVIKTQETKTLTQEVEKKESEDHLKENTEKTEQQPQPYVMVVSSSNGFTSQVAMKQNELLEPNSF
Chain of ETV1 (P50549 whole entry): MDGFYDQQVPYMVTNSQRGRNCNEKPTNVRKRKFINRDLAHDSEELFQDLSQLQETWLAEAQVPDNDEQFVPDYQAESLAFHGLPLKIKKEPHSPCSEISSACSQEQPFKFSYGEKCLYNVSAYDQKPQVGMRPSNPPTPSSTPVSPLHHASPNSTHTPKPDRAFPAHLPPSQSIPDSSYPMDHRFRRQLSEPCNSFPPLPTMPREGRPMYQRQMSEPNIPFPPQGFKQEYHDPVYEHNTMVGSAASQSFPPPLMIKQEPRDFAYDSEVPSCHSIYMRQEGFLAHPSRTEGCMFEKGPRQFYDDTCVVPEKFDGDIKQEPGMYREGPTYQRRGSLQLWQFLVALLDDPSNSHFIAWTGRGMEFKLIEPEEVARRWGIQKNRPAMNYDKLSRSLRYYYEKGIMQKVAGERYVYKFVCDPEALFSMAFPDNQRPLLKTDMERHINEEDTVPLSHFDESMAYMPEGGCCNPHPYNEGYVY
Chain of HSF1 (Q00613 whole entry): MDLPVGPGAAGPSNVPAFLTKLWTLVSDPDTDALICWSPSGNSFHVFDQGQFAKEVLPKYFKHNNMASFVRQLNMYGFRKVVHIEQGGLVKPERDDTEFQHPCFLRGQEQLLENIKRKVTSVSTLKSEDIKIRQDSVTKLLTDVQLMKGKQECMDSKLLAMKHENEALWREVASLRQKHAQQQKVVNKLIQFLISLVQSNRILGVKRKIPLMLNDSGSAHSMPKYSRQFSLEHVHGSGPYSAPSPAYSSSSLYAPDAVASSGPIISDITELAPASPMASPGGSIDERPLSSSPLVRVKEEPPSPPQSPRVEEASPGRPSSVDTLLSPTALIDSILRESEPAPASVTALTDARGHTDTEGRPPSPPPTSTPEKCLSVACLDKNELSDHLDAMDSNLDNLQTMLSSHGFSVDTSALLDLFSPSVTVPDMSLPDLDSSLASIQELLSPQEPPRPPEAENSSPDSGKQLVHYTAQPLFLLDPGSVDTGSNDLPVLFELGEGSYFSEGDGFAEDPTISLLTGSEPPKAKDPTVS
Chain of ELF4 (Q99607 whole entry): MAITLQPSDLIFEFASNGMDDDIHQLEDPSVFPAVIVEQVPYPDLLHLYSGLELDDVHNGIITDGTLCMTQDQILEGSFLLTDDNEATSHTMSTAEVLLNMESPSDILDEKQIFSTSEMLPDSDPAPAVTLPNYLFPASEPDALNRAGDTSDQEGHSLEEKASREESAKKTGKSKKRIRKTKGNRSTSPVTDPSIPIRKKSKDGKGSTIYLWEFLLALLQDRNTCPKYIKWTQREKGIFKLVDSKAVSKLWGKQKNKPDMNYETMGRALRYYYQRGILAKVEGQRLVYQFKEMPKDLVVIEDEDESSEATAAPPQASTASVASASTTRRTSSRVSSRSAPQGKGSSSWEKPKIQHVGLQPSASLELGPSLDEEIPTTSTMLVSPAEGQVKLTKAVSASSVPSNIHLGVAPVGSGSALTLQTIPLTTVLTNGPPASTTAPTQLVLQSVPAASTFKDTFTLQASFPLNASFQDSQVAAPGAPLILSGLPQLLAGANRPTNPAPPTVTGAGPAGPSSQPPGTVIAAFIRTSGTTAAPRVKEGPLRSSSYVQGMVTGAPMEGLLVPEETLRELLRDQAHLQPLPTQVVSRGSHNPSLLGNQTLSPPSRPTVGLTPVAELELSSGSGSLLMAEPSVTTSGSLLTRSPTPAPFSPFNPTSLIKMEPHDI
Chain of SPIB (Q01892 whole entry): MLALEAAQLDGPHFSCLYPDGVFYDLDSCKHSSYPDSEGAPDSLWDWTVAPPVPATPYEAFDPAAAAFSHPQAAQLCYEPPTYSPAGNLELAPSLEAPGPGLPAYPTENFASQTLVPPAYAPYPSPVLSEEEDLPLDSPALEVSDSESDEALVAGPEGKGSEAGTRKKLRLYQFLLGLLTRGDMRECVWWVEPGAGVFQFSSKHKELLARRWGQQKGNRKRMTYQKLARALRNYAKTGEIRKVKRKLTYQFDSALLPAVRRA

Sequence: ATTCCC
- binding signal [1]: 1.37 fold enrichment (6-mer frequency, TF over GST control)
- binding signal [2]: 1.32 fold enrichment (6-mer frequency, TF over GST control)
- binding signal [3]: 1.38 fold enrichment (6-mer frequency, TF over GST control)
- binding signal [4]: 1.3 fold enrichment (6-mer frequency, TF over GST control)
- binding signal [5]: 1.4 fold enrichment (6-mer frequency, TF over GST control)
- binding signal [6]: 1.35 fold enrichment (6-mer frequency, TF over GST control)
- binding signal [7]: 1.34 fold enrichment (6-mer frequency, TF over GST control)
- binding signal [8]: 1.48 fold enrichment (6-mer frequency, TF over GST control)
- binding signal [9]: 1.44 fold enrichment (6-mer frequency, TF over GST control)
- binding signal [10]: 1.42 fold enrichment (6-mer frequency, TF over GST control)
- binding signal [11]: 1.44 fold enrichment (6-mer frequency, TF over GST control)
- binding signal [12]: 1.61 fold enrichment (6-mer frequency, TF over GST control)
- binding signal [13]: 1.41 fold enrichment (6-mer frequency, TF over GST control)
- binding signal [14]: 1.47 fold enrichment (6-mer frequency, TF over GST control)
- binding signal [15]: 1.24 fold enrichment (6-mer frequency, TF over GST control)
- binding signal [16]: 1.42 fold enrichment (6-mer frequency, TF over GST control)
- binding signal [17]: 1.35 fold enrichment (6-mer frequency, TF over GST control)
- binding signal [18]: 1.57 fold enrichment (6-mer frequency, TF over GST control)
- binding signal [19]: 1.4 fold enrichment (6-mer frequency, TF over GST control)
